Source: PubChem BioAssay AID1509 (The Scripps Research Institute Molecular Screening Center, 2009)
In all, about 220,000 compounds went through this assay and about 770 (0.35%) were called active. No stated cut-off is given here; in the data, active means activation above about 11%; inactive means the rest. Only a selection was taken, and actives are over-represented in it overall.

Target: Sphingosine 1-phosphate receptor 4 (Homo sapiens) (UniProt O95977)
Test: activators of human S1P4 receptor – cell-based, primary screen (AID 1509);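 further: 0% = DMSO vehicle and 100% = reference agonist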
Settings: S1P4-expressing cell line, agonist reporter assay; at 4.98 µM; hits give high values

Sphingosine 1-phosphate receptor 4 (Homo sapiens), sequence (O95977 whole entry, looked up): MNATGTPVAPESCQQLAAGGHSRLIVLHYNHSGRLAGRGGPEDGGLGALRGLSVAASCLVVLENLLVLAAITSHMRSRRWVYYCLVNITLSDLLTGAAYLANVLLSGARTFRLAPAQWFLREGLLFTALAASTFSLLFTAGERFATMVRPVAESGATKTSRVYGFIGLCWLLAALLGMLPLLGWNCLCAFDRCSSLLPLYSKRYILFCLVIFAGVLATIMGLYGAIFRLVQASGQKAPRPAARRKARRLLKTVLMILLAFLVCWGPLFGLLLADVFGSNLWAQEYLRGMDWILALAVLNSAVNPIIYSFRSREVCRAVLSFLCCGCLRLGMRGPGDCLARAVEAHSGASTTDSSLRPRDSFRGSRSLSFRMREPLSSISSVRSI

| SMILES | activation |
| --- | --- |
| Cc1cccc(-n2c(O)c(C=NC34CN5CN(CN(C5)C3)C4)c(=O)[nH]c2=O)c1 | -0.41% (inactive) |
| NCC(O)c1ccc(O)cc1 (stereo not given) | 1.71% (inactive) |
| CC(C)N(CC#CCC1(O)c2ccccc2-c2ccccc21)C(C)C | 16.1% (active) |
| O=c1[nH]c(CN2CC=C(c3ccccc3)CC2)nc2scc(-c3cccs3)c12 | 0.84% (inactive) |
| O=c1[nH]c(=O)n(-c2ccc(F)cc2)c(O)c1C=NCCN1CCCCC1 | 0.64% (inactive) |
